Test results as given in PubChem BioAssay (NCATS).
Records with an inconclusive call do not appear. Active and inactive are the calls of the source. Calls follow the shape of the dose curve; as a rule, active = well fitted inhibition curve with a large enough effect; inconclusive = small, poorly fitted or top-dose-only effect; inactive = no such curve, though single readings can be large or run the other way.

The molecules below were run against Rap guanine nucleotide exchange factor 4 (Homo sapiens) (UniProt Q8WZA2) (assay: Confirmatory qHTS for antagonist of cAMP-regulated guanine nucleotide exchange factor 4 (EPAC2) (AID 1645885; also: nearly all actives have a fitted effect of over 25% in size)). Settings: EPAC2 Rap1B-BODIPY-GDP exchange fluorescence, biochemical; series mostly up to 12.7 µM; activity change, negative = inhibition: at the top concentration.
Sequence of Rap guanine nucleotide exchange factor 4 (Homo sapiens) (Q8WZA2 whole entry, looked up): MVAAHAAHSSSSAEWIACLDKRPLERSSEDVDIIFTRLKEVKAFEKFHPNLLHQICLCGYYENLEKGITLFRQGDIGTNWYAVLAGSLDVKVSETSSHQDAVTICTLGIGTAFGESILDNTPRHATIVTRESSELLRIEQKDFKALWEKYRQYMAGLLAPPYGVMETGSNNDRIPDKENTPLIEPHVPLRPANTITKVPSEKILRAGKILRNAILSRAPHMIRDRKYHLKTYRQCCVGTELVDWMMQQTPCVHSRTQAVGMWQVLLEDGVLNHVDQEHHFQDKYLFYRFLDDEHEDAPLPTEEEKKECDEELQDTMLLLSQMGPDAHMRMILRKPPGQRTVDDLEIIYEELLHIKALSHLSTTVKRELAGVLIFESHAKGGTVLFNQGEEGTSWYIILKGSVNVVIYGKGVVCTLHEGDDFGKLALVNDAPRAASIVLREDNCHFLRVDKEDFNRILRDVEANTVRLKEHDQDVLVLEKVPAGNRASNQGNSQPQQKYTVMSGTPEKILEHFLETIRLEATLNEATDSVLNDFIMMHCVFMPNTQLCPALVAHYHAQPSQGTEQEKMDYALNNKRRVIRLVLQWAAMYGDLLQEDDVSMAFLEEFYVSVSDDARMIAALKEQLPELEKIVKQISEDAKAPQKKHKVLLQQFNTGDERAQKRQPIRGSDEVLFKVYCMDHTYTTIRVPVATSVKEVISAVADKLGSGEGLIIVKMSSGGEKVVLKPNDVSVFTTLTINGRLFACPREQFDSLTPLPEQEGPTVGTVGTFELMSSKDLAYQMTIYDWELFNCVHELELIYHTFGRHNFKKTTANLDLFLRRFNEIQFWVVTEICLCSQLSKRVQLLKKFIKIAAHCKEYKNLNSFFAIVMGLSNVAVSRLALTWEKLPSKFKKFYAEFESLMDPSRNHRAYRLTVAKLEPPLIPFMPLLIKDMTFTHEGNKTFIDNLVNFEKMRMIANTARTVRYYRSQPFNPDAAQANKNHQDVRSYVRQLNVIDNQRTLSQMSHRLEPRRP
% is scaled to controls: 0 for no effect and ±100 for the full control effect; potency is read from the fitted curve at half-maximal effect.

Row | SMILES | activity change, negative = inhibition | Potency | outcome
1 | Cc1cccc(-n2ccnc2SCC(=O)Nc2ccc(F)cc2F)c1C | -9.1% (inactive) |  | 
2 | CN(CC(=O)Nc1cccc(F)c1)C(=O)c1cccc(S(=O)(=O)N2CC3(C)CC2CC(C)(C)C3)c1 (stereo not given) | -6.13% (inactive) |  | 
3 | Cc1cc(C)nc(NS(=O)(=O)c2ccc(NC(=O)CN3C(=O)S/C(=C\c4ccccc4)C3=O)cc2)n1 | 72.2% [at 114 µM] (inactive) |  | 
4 | O=C(N/N=C/c1c(O)ccc2ccccc12)c1[nH]ncc1Br | 50.8% [at 114 µM] (inactive) |  | 
5 | COc1ccc(NC(=O)Cn2ncc(Cl)c(Cl)c2=O)cc1S(=O)(=O)N1CCOCC1 | -1.55% (inactive) |  | 
6 | O=C(NC1(O)C(=O)c2ccccc2C1=O)c1ccc(C(F)(F)F)cc1 | -20.3% [at 114 µM] (inactive) |  | 
7 | O=C(NC1CCCCC1)C(c1ccc(-c2ccccc2)cc1)n1c(=O)c(-c2ccco2)nc2ccccc21 (stereo not given) | 105% [at 114 µM] (inactive) |  | 
8 | Cc1cccc(S(=O)(=O)Nc2ccc(S(=O)(=O)Nc3nccs3)cc2)c1 |  | 75.7 µM (active) | 
9 | O=C(N/N=C/c1ccc(Sc2ccccn2)o1)c1cc2ccccc2cc1O | 71.1% [at 114 µM] (inactive) |  | 
10 | O=C1/C(=C/c2cccs2)COc2ccccc21 | -3.54% (inactive) |  | 
11 | COc1ccccc1NC(=O)c1ccccc1NS(=O)(=O)c1cccs1 |  |  | inactive
12 | CCOC(=O)C1=CCN(S(=O)(=O)c2ccccc2Cl)C1c1ccc(Cl)c(Cl)c1 (stereo not given) | -8.87% (inactive) |  | 
13 | O=C(CC(c1ccccc1)c1cc(Cl)ccc1O)N1CCCC1 (stereo not given) | 63.5% [at 114 µM] (inactive) |  | 
14 | CC1OC(CC(=O)O)CC2=C1C(=O)c1c(O)cccc1C2=O (stereo not given) | -17.5% [at 114 µM] (inactive) |  | 
15 | Nc1c2c(=O)[nH]c(O)cc2nn1-c1ccccc1 | -17.5% [at 114 µM] (inactive) |  | 
16 | Cc1ccc(C(=O)c2cn(Cc3cccc(C)c3)c3nc(C)ccc3c2=O)cc1 | -26.4% (inactive) |  | 
17 | O=S(=O)(Nc1ccc(Cl)cc1NS(=O)(=O)c1ccccc1)c1ccccc1 | -22.1% (inactive) |  | 
18 | O=C(Nc1sc2c(c1C(=O)O)CCCC2)c1ccc(Cl)cc1 | -3.99% (inactive) |  | 
19 | Cc1ccc(-c2cc(C(=O)Nc3ccc(S(=O)(=O)Nc4onc(C)c4C)cc3)c3ccccc3n2)cc1 | -17.1% (inactive) |  | 
20 | COc1ccc(NC(=O)CN(C)C(=O)c2cc(-c3ccco3)nc3ccccc23)cc1 |  |  | inactive; activator; fitted 8.4921 uM

Row | SMILES | activity change, negative = inhibition | Potency | outcome
21 | CCOC(=O)c1ccc2ncc(C(=O)OCC)c(Nc3ccc(C)c(Br)c3)c2c1 |  |  | inactive [at 12.7 µM]
22 | CCCN(CC(=O)Nc1ccccc1OC)C(=O)c1cccc(S(=O)(=O)Nc2ccc(OC)cc2)c1 | -31.6% [at 114 µM] (inactive) |  | 
23 | Cc1ccccc1C(=O)Nc1sc2c(c1C(=O)N1CCCCC1)CCC(C)C2 (stereo not given) | -0.354% (inactive) |  | 
24 | Cc1ccc(-c2nc3ccc(Br)cn3c2Cc2ccccc2)cc1 |  |  | inactive
25 | COc1ccc(C(CC(=O)c2ccc(C)cc2)C(C#N)C#N)cc1OC (stereo not given) | 60.6% [at 114 µM] (inactive) |  | 
26 | CCOc1ccccc1NC(=O)C1CCN(c2nc(-c3ccc(OC)cc3)no2)CC1 | -6.6% (inactive) |  | 
27 | CCOc1ccccc1Oc1ncnc2c1oc1ccccc12 |  |  | inactive [at 12.7 µM]
28 | C=CCOC(=O)C1=C(C)NC(C)=C(C(=O)OCC=C)C1c1ccco1 | -20.5% (inactive) |  | 
29 | O=C(CSc1ccc(-c2ccco2)nn1)c1cccc([N+](=O)[O-])c1 | -2.5% [at 114 µM] (inactive) |  | 
30 | Cc1cc(SCC(=O)N/N=C/c2ccc(O)c(O)c2)nc2ccccc12 | -3.91% (inactive) |  | 
31 | CC(C)Nc1nc(NC(C)C)nc(OCCOC(=O)c2ccccc2)n1 | -21.7% [at 114 µM] (inactive) |  | 
32 | c1cc(-c2cc3nc(NC4CCCCC4)ccn3n2)ccc1OCCN1CCOCC1 | -15.6% [at 114 µM] (inactive) |  | 
33 | C=CS(=O)(=O)N(Cc1ccccc1Br)[C@H](CO)CC(C)C | -10.8% (inactive) |  | 
34 | Oc1c(C2=NCCNC(C(F)(F)F)=C2)ccc2ccccc12 | -12.2% (inactive) |  | 
35 | O=C(/C=C/c1ccc(-c2ccccc2[N+](=O)[O-])o1)c1ccco1 | 3.06% (inactive) |  | 
36 | O=C1N(Cc2ccccc2)c2ccccc2C1(O)c1c[nH]c2ccccc12 (stereo not given) | 24.6% (inactive) |  | 
37 | Cn1cccc1C(=O)NC(=O)COC(=O)c1ccc(S(C)(=O)=O)c([N+](=O)[O-])c1 | -7.75% (inactive) |  | 
38 | CCC1=NN2C(=N)/C(=C/c3ccc(OS(=O)(=O)c4ccccc4)cc3)C(=O)N=C2S1 | -6.12% [at 114 µM] (inactive) |  | 
39 | CCCN1CCN(c2ncnc3sc(C(=O)Nc4ccc(OC(F)(F)F)cc4)c(C)c23)CC1 | 24.5% (inactive) |  | 
40 | Cc1cccc(Cn2c(COc3ccccc3)nc3ccccc32)c1 | -26.3% (inactive) |  | 
